# Source: PubChem
# Only some compounds are listed: those with a hit (about 1.9% of all), similar ones and a draw of the others.
# Abeta yeast res = qHTS for compounds that reverse cellular toxicity of Amyloid beta (A-beta) peptide in yeast: Primary Screen. yeast expressing A-beta42, growth rescue, OD600, 48 h; response scale: 0% DMSO, 100% iron-clioquinol control. Potency, µM (doses to about 46.1 µM), actives largely listed as activators. hit rate 0.063% among 410,000; also: potency is read from the fitted curve at half-maximal effect; nearly all actives have a fitted effect of over 55% in size
#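 Yeast growth medium received pinned compounds, then yeast cells expressing toxic A-beta were added; plates incubated at 30 C for 48 hr. Growth read as absorbance at 600 nm, normalized to DMSO and equimolar FeCl3 plus clioquinol controls.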
# LDHA block = qHTS assay for inhibitors of human lactate dehydrogenase; purified LDHA, NADH/diaphorase-resazurin fluorescence; stronger effect = lower value; hit rate 0.15% among 480,000; AID 1347041, 2019; activity change, % (values are at about 110 or 230 µM); L-lactate dehydrogenase A chain (Homo sapiens), P00338; in the data active = activity change below about -30%; inconclusive = mostly about -25% to -30%;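 also: plate controls were DMSO wells for no effect and wells without enzyme for full effect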
#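 Enzyme activity of human lactate dehydrogenase 5 (2 nM; 0.06 mM NADH, 0.2 mM pyruvate, 5 min, RT) is measured via a resazurin/diaphorase fluorescence readout of residual NADH.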
# FUS yeast rescue = qHTS for Suppressors of FUS Proteinopathy: Primary screen using FUS-linked yeast assay; S. cerevisiae FUS-expressing, growth rescue, OD600, 24 h; Potency, µM (top dose mostly 76.6 µM), actives largely listed as activators; hit rate 0.24% among 390,000; AID 1347120, 2019;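 also: potency is read from the fitted curve at half-maximal effect; plate controls were DMSO vehicle for no effect and reference control for full effect; nearly all actives have a fitted effect of over 55% in size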
#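 Yeast expressing FUS under galactose induction, OD 0.005 in 2% galactose medium; compounds in a dilution series, 24 h at 30C. Growth rescue by absorbance at 600 nm; CP55940 positive control, DMSO negative.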
# aSyn rescue = qHTS of alpha-syn Inhibitors | Yeast expressing alpha-synuclein, growth rescue, BacTiter-Glo, 24 h | Potency, µM (series often up to 46.1 µM), for the others: top-dose growth rescue (activation), hits mostly activators | hit rate 0.14% among 370,000; also: potency is read from the fitted curve at half-maximal effect; % of control where 0% means no effect; nearly all actives have a fitted effect of over 65% in size
#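 Screening used galactose-induced yeast with toxic alpha-synuclein levels, exposed to compound for 24 hr at 30 deg C. Cell growth, read with BacTiter-Glo luminescence, gave the measured signal.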
# PTHR1 agonist = qHTS for PTHR1 Agonists: Primary Screen; AID 743266, 2014; Parathyroid hormone/parathyroid hormone-related peptide receptor (Homo sapiens), Q03431; hit rate 0.075% among 410,000; Potency, µM (top dose mostly 115 µM), for the others: top-dose activation, actives largely listed as activators; HEK293 GP2 PTHR1 cells, GloSensor cAMP luminescence, 1 h; also: potency is read from the fitted curve at half-maximal effect; nearly all actives have a fitted effect of over 55% in size
# Target sequence (Q03431 whole entry, looked up): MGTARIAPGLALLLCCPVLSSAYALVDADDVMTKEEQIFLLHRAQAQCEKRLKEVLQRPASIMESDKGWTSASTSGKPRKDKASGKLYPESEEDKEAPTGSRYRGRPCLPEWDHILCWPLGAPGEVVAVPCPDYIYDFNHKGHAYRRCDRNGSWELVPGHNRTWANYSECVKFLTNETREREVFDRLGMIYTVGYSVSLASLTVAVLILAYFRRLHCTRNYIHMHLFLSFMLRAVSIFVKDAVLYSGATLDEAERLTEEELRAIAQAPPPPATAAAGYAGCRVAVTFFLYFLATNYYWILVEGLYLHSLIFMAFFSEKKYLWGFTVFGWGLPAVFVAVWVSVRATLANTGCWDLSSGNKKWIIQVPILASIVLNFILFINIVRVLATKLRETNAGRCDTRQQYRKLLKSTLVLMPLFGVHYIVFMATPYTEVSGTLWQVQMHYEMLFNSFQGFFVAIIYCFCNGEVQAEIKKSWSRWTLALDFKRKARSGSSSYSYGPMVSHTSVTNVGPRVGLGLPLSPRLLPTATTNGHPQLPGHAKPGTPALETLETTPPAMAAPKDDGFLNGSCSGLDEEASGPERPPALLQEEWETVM
#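 HEK-293-derived GP2 cells expressing PTHR1 and a GloSensor cAMP reporter, 3,000/well, plated overnight, given luciferin plus IBMX (each 0.5 mM as added) for 1 h at 37 °C, then compound for 1 h at 37 °C. Luminescence was read after 15 min at room temperature.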
# TDP-43 yeast inh = qHTS of TDP-43 Inhibitors | TDP-43 expressing yeast growth rescue, BacTiter-Glo, 24 h | Potency, µM (top dose mostly 46.1 µM), without a hit: top-dose growth rescue (activation), usual class: activators | hit rate 1.8% among 410,000 | AID 652104, 2013; also: potency is read from the fitted curve at half-maximal effect; % of control where 0% means no effect; nearly all actives have a fitted effect of over 50% in size
#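 Growth rescue of TDP-43-toxic yeast measured as ATP luminescence (BacTiter-Glo). Cells grown to mid-log in raffinose, induced in galactose at OD600=0.02, exposed to compound 24 hr at 30 deg C.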
# Starred values were filed as active, the others as inactive; i = inactive; ? = inconclusive; · = no result given; ! = not confirmed by another sample; [ ] = another dose, or the depositor's remark. Unless noted, calls follow the shape of the dose curve; as a rule, active = well fitted curve in the direction sought with a large enough effect; inconclusive = small, poorly fitted or top-dose-only effect, or another doubt; inactive = no such curve, though single readings can be large; an effect the other way counts as inactive or inconclusive.
SMILES,Abeta yeast res,LDHA block,FUS yeast rescue,aSyn rescue,PTHR1 agonist,TDP-43 yeast inh
Cc1ccc(C(=O)Nc2cccc3cnccc23)cc1S(=O)(=O)N1CCCCC1,·,69.6,·,·,·,·
CN1C(=O)C(=Cc2ccccc2OS(=O)(=O)c2ccccc2)C(=O)N(C)C1=O,i,-9.6,i,12.8%,-16.3%,-36.6%
CC(Cl)C(=O)NC(C)(C)C (stereo not drawn),·,-0.7,·,·,·,·
O=C(CN1CCN(Cc2ccccc2)CC1)Nc1ccc(Cl)cc1C(=O)c1ccccc1,·,7.6,·,·,·,·
CN1C(=O)C(=Cc2ccccc2OCCOc2ccc([N+](=O)[O-])cc2)C(=O)N(C)C1=O,i,-19.3,i,-33.8%,-17.0%,-72.1%
CC(C(=O)O)c1ccc(-c2ccccc2)c(F)c1 (stereo not drawn),i,-6.1,i,-11.6%,-0.7%,15.8µM*
O=C(c1ccccc1Cl)N1CCC(c2nc3ccccc3s2)CC1,i,1.3,i,·,-39.3%,15.8µM*
Cc1ccc(NC(=O)CN2C(=O)CN=C(c3ccccc3)c3cc(Cl)ccc32)cc1,i,-6.9,?,?,i,14.1µM*
O=S(=O)(c1ccc(Cl)cc1)N1Cc2cc(Br)ccc2-n2nncc2C1,i,-3.5,i,4.1%,-14.8%,20µM*
COc1ccc(C=C2C(=O)NC(=S)NC2=O)cc1OC,i,-0.1,i,-11.2%,-11.4%,-13.8%
CCCCc1ccc2[nH]c(C)c(CCN)c2c1,·,0.5,·,·,·,·
Cc1ccc(NC(=O)C2CCN(C(=O)c3cnn(-c4ccccc4)c3-n3cccc3)CC2)cc1Cl,i,-1.2,i,·,-9.4%,35.5µM*
O=S(=O)(c1cccc2ccccc12)N1Cc2ccccc2-n2nncc2C1,i,-18.0,i,0.2%,-37.5%,20µM*
Cc1ccccc1C(=O)N1Cc2cnnn2-c2ccccc2C1C#N (stereo not drawn),i,-4.4,i,3.2%,-17.6%,18.8%
O=c1c(-c2ccccc2)c(O)c2ccccc2n1-c1ccccc1,i,0.3,i,-14.4%,-28.7%,12.6µM*
Fc1ccc(-c2ccc(CNC3CN4CCC3CC4)o2)cc1Cl (stereo not drawn),·,-12.6,·,·,·,·
Cc1c(C(=O)c2cccc3ccccc23)c2cccc3c2n1[C@H](CN1CCOCC1)CO3,i,-10.2,i,15.7%,-50.9%,25.1µM*
C#CCCC[C@@H]1OC(=O)CNC(=O)C([C@@H](C)CC)NC(=O)[C@@H]2CCCN2C(=O)C([C@@H](C)CC)OC(=O)[C@H](Cc2ccccc2)N(C)C(=O)[C@H](C(C)C)NC(=O)C1(C)C (stereo partly drawn),i,1.5,7.94µM*,2.8%,4.9%,-7.2%
O=C(CI)c1ccc(Cl)cc1,·,-4.1,·,15.0%,·,·
CCOc1ccc(N2CC(c3nc4ccccc4n3CCC3CCCCC3)CC2=O)cc1 (stereo not drawn),i,-3.8,i,·,-6.5%,25.1µM*
CCOc1ccccc1N1C(=O)CC(=O)NC1=O,·,-30.4*,i,-5.8%,i,6.1%
Cc1c(C(c2ccc(Cl)cc2Cl)c2c(O)c3ccccc3oc2=O)c(=O)n(-c2ccccc2)n1C (stereo not drawn),i,1.3,i,3.0%,-63.1%,10µM*
COc1ccccc1/C=C1\C(=O)NC(=S)N(c2ccccc2)C1=O,i,-24.4,i,-0.6%,i,13.1%
Oc1ccc(Cl)cc1Cc1ccccc1,i,-2.8,i,-9.5%,-14.3%,14.1µM*
Cc1cccc(OCCn2c(=O)oc3ccc(C)cc32)c1,i,0.6,i,1.1%,-32.8%,14.1µM*
SMILES,Abeta yeast res,LDHA block,FUS yeast rescue,aSyn rescue,PTHR1 agonist,TDP-43 yeast inh
O=C1NCN(c2ccccc2)C12CCN(C(c1cc3ccccc3o1)c1nnnn1C1CCCCC1)CC2 (stereo not drawn),i,3.0,11.2µM*,17.3%,-5.0%,26.4%
C[C@]12CC[C@H](O)C[C@@H]1CC[C@@H]1[C@@H]2CC[C@]2(C)[C@@H](C(=O)O)C[C@@H]12,i,-4.1,i,-6.9%,-18.4%,?
O=C(CCl)NCNC(=O)CCl,·,10.9,·,·,·,·
C/C=C/C1(NCCc2ccccc2)CCCCC1,·,1.3,·,·,·,·
N#Cc1ccc(NC(=O)Cn2nc(C(=O)O)c3ccccc3c2=O)cc1Cl,·,9.1,·,·,·,·
CN1C(=O)C(=Cc2ccccc2OCc2ccccc2Cl)C(=O)N(C)C1=O,i,-45.0*,i,-1.6%,i,-0.5%
CSc1nc(N)c2c(n1)OC(N)=C(C#N)C2c1ccccc1F (stereo not drawn),·,-2.8,·,·,·,·
C[C@H](CCC(=O)O)[C@H]1CC[C@H]2[C@@H]3CC[C@@H]4C[C@H](O)CC[C@]4(C)[C@H]3CC[C@]12C,i,-16.7,i,5.01µM*,-28.5%,1.1%
Nc1ccc2c(c1)Cc1cc([N+](=O)[O-])ccc1-2,i,-10.6,i,?,-0.9%,8.91µM*
Cc1ccc(S(=O)(=O)Nc2ccc3ncccc3c2[N+](=O)[O-])cc1,i,3.1,·,-33.1%,-5.6%,3.55µM*
Nc1ccc2c(c1)Cc1ccccc1-2,i,-2.1,i,10.0%,2.4%,-1.2%
COc1ccc(C(=O)O)cc1OC,i,-13.7,i,-13.3%,-24.1%,19.9%
CCOc1ccc(N2C(=O)CC(=O)NC2=O)cc1,i,-5.8,i,3.7%,i,14.0%
CN1C(=O)C(=Cc2ccccc2OCc2ccc(C(=O)O)cc2)C(=O)N(C)C1=O,i,-34.7*,i,-2.1%,i,-18.8%
CCn1nc(-c2cccs2)nc2c(=O)n(C)c(=O)nc1-2,i,31.2,i,-73.0%,-31.2%[57.5 µM],-93.5%
Cc1ccccc1C(=O)NNC(=S)NC(=O)COc1ccccc1,i,-14.6,i,3.16µM*,i,3.4%
COC(=O)C1=C(c2ccc(OC(F)(F)F)cc2)C[C@@H]2CC[C@H]1N2C(=O)NC1CCCCC1,i,-20.6,i,-10.4%,i,17.8µM*
O=C1NC(=O)N(c2ccccc2)C(=O)/C1=C/c1ccoc1,i,1.3,i,0.3%,i,-12.7%
COc1cc(C=C2C(=O)NC(=O)NC2=O)ccc1OCc1ccc([N+](=O)[O-])cc1,i,-16.2,i,-5.8%,-23.8%,11.2µM*
CCCC[N+]12CCC(CC1)C(=C(c1ccccc1)c1ccccc1)C2,i,-106.3*,i,3.0%,-9.4%,13.3%
COC(=O)C1=C(c2ccc(OC(F)(F)F)cc2)C[C@@H]2CC[C@H]1N2C(=O)NC1Cc2ccccc2C1,i,6.0,?,1.0%,-12.5%,35.5µM*
